Test results from PubChem BioAssay (NCATS).
Values without a mark were called inactive. Inconclusive results are not listed. The source made the active and inactive calls. Unless noted, the call rests on the fitted dose curve; in most records, active means well fitted curve in either direction with a large enough effect (not every such curve was filed as active); inconclusive means small, poorly fitted or top-dose-only effect, or another doubt; inactive means flat fitted curve, though single readings scatter.

Tests used:
[1] = target: Lysosomal acid glucosylceramidase (Homo sapiens) (UniProt P04062); experiment: Glucocerebrosidase-p2 (AID 348; in the data active means potency below about 10 µM; further: potency means the concentration at half of the fitted maximal effect); conditions: purified GBA, blue fluorogenic substrate, 40 min
Chain of Lysosomal acid glucosylceramidase (Homo sapiens) (P04062 whole entry, looked up): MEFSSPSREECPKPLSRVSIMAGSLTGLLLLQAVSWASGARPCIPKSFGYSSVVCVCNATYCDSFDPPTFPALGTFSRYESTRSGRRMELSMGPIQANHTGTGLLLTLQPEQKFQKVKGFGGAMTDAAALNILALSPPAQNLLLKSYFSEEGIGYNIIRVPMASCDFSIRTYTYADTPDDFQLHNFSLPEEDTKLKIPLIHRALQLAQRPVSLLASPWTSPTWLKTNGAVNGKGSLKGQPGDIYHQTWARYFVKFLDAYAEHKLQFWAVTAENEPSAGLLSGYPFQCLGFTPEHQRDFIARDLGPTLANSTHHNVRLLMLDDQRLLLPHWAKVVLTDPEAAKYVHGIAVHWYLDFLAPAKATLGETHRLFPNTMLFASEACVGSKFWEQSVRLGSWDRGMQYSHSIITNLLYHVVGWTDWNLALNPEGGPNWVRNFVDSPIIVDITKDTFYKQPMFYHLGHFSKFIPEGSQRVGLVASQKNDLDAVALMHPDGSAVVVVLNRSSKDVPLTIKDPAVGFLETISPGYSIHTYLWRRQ
Method in brief: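 Normal human glucocerebrosidase (0.2 nM) with blue fluorogenic substrate (80 uM final) in citrate/phosphate pH 5.9 with 10mM sodium taurocholate, 0.01% tween-20; 40 min RT, NaOH/glycine stop; fluorescence Ex 365/Em 440; AC50 from a titration from 0.6 nM upwards.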

[2] = AP1 Signaling Pathway (AID 357); conditions: ME-180 AP-1-bla reporter, EGF-induced, beta-lactamase ratio, 5 h; at 7.69 µM (top of the series) unless noted;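 further: ME-180 reporter cells stimulated with EGF at its EC50 level; on the % scale 0 is the no-effect control and ±100 the full control effect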
Method in brief: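 Titration-series screen for positive or negative modulators of EC50 EGF-induced signaling in ME-180 cells carrying an AP-1-driven beta-lactamase reporter. After 5 hours at 37 degrees Celsius, CCF4 460nm/530nm emission ratio gave %Activity; AC50 values derived.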

[3] = target: Cytochrome P450 1A2 (Homo sapiens) (UniProt P05177); experiment: p450-cyp1a2 (AID 410; calls by dose curve; further: potency means the concentration at half of the fitted maximal effect;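 on activity change, negative = inhibition: -100% = full effect of reference inhibitor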); conditions: recombinant CYP1A2, luciferin-ME demethylation, luminescence; series mostly up to 11.4 µM
Chain of Cytochrome P450 1A2 (Homo sapiens) (P05177 whole entry, looked up): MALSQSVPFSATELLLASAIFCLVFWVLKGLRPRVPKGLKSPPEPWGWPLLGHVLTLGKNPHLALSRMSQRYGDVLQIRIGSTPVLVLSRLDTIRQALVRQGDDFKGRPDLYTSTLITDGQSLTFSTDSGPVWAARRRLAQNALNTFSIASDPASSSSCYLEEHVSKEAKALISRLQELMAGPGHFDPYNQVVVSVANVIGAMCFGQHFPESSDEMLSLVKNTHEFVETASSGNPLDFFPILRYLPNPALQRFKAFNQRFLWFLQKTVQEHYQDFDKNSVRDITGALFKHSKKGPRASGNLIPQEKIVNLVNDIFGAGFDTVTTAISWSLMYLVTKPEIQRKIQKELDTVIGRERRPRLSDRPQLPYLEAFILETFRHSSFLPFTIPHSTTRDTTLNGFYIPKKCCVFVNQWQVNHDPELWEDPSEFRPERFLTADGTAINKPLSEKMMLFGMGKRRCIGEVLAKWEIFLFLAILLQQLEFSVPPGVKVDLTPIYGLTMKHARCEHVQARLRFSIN
Method in brief: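 Read-out is luminescence from luciferin produced by CYP1A2 demethylation of Luciferin-ME (100uM, at Km). Detection reagent stopped the 60 min NADPH-dependent reaction; signals were normalized to 57 uM furafylline.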

[4] = NFAT Signaling Pathway (AID 444); conditions: Jurkat NFAT-bla M1, carbachol, beta-lactamase ratio, 5 h; at 7.69 µM (top of the series) unless noted;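 further: carbachol stimulus at about its EC50 of 1 µM final; on the % scale 0 is the no-effect control and ±100 the full control effect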
Method in brief: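 Jurkat cells carrying an NFAT-driven β-lactamase reporter and co-transfected muscarinic M1 receptor were treated with compound plus carbachol (1 uM final, an EC50 level) for 5 h at 37 °C. CCF4 loading followed for 1 h at RT; 460/530 nm ratio gave %activity.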

[5] = Stat Signaling Pathway (AID 446); conditions: ME-180 (cervical carcinoma) SIE beta-lactamase reporter, IL-6 stimulated, 5 h; at 7.69 µM (top of the series) unless noted;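 further: ME-180 cervical cancer cells given 40 pM IL-6 alongside compound; SIE-controlled beta-lactamase reporter measured as 460/530 nm FRET emission ratio; on the % scale 0 is the no-effect control and ±100 the full control effect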
Method in brief: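 Emission at 460 and 530 nm (excitation 405 nm) reports SIE-controlled beta-lactamase in ME-180 cells. Cells received compound with 40 pM IL-6 for 5 hrs at 37 C; data scaled between 300 pM IL-6 and 125 nM JAK-inhibitor controls.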

[6] = target: Glucocorticoid receptor (Homo sapiens) (UniProt P04150); experiment: GR-GFP Redistribution (AID 450;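 active means compounds whose dose series gives a full or clear partial fitted curve of increased nuclear translocation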; further: potency means the concentration at half of the fitted maximal effect); conditions: U2OS GR-GFP nuclear translocation, laser cytometry, 2 h
Chain of Glucocorticoid receptor (Homo sapiens) (P04150 whole entry, looked up, the tested form may be a part): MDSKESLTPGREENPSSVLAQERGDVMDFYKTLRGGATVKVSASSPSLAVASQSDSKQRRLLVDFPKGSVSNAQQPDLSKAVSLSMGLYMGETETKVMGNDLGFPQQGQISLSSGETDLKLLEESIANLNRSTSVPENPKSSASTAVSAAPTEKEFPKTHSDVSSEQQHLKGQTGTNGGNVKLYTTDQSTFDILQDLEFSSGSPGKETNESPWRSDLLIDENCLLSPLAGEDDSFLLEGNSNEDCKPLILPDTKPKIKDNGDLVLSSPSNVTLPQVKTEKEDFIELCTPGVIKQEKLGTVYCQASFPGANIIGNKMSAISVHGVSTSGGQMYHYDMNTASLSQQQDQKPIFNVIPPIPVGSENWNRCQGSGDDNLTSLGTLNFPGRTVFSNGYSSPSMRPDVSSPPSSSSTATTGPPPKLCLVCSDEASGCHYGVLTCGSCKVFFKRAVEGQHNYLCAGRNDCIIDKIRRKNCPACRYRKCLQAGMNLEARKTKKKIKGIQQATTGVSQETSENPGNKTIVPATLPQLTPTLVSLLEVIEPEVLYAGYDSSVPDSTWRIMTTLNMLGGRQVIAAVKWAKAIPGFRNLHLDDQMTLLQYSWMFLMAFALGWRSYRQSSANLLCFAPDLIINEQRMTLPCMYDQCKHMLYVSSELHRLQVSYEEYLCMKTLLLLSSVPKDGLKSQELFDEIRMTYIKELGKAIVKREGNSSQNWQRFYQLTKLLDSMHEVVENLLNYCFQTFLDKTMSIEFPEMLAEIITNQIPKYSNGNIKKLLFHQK

[7] = target: Glucocorticoid receptor (Homo sapiens) (UniProt P04150); experiment: GR-EFC Redistribution (AID 451; calls by dose curve; further: potency means the concentration at half of the fitted maximal effect); conditions: CHO-K1 GR-EFC translocation, beta-gal luminescence, 2 h
Method in brief: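 CHO-K1 cells stably expressing nuclear-localized β-gal enzyme acceptor and GR fused C-terminally to the enzyme donor fragment; ligand-driven nuclear translocation restores β-gal by complementation. Compounds titrated up to 46 uM final, 2 h at 37 °C; luminescence read.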

[8] = target: Mitogen-activated protein kinase 10 (Mus musculus) (UniProt Q61831); experiment: JNK3 AlphaScreen Assay (AID 530); conditions: JNK3 lysate, c-Jun phosphorylation; series mostly up to 11.4 µM;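 further: kinase came from lysate of stimulated human HepG2 cells; signal reports phosphorylation of biotinylated GST-cJun 1-79 at Ser73 with 10 µM ATP; on the % scale 0 is the no-effect control and ±100 the full control effect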
Method in brief: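 Biotinylated GST-cJun(1-79) served as substrate for JNK3 in HepG2 lysates stimulated with IL-1beta and TNF-alpha. ATP was 10 uM final, pH 7.6. Ser73 phosphorylation was quantified by AlphaScreen (680 nm excitation).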

[9] = target: 3',5'-cyclic-AMP phosphodiesterase 4B (Homo sapiens) (UniProt Q07343); experiment: qHTS Assay for Inhibitors of PDE-IV (AID 607; active means well fitted activation curve with a large enough effect in the main read-out, with a control signal flat, not every such curve was filed as active; further: % of control where 0% means no effect); conditions: HEK293 ACTOne CNG channel cells, membrane potential fluorescence; series mostly up to 22.9 µM
Chain of 3',5'-cyclic-AMP phosphodiesterase 4B (Homo sapiens) (Q07343 whole entry, looked up): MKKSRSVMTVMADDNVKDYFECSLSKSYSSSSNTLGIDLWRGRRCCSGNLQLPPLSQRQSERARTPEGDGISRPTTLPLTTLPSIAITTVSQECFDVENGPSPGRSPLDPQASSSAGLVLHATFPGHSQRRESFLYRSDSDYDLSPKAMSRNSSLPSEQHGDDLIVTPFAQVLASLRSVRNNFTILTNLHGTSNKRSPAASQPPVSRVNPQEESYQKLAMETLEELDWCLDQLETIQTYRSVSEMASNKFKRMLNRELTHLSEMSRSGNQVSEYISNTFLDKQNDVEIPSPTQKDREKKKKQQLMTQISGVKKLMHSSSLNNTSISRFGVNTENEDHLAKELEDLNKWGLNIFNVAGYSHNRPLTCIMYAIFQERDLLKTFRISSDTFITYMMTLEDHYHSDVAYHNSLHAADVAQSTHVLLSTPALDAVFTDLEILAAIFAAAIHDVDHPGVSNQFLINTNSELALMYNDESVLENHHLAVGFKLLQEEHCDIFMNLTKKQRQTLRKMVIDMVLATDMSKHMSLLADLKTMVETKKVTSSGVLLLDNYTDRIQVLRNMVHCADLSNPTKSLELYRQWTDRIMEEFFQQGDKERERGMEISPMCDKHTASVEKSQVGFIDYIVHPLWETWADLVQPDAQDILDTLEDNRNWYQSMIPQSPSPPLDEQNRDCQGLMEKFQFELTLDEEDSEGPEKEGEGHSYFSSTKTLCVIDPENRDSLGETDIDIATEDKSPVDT
Method in brief: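 The readout is membrane depolarisation from a cAMP-sensing CNG channel, detected with a potential dye at ex 535/em 590. Cells were HEK293-derived (endogenous PDE-IV) at 1000 cells/well, titrated up to 22.9 uM final.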

| Structure (SMILES) | Potency [1] | activity change, negative = inhibition [2] | Potency [3] | activity change, negative = inhibition [4] | activity, negative = inhibition [5] | Potency [6] | Potency [7] | Potency [8] | Potency [9] | activity change, negative = inhibition [3] |
| --- | --- | --- | --- | --- | --- | --- | --- | --- | --- | --- |
| Oc1cccnc1CN1CCCCC1 | > 11.4 µM | -3.72% | inactive | 11.7% | 16.8% | > 46 µM | > 9.22 µM | inactive | inactive | – |
| O=C(CCN1CCOCC1)Nc1ccc(F)cc1F | > 11.4 µM | -2.63% | inactive | 13.2% | 8.47% | > 46 µM | > 9.22 µM | inactive | inactive | – |
| CC(=O)OC(C)(C)N=Nc1ccc(Br)cc1 | > 11.4 µM | -5.95% | 3.16 µM (active) | 14.8% | 2.84% | > 46 µM | > 9.22 µM | inactive | inactive | – |
| COc1ccc(CSC2=C(C#N)C(=O)NC3(CCCCC3)S2)cc1 | > 11.4 µM | 4.52% | – | 7.32% | 1.46% | > 46 µM | > 9.22 µM | inactive | inactive | -5.8% [at 2.29 µM] |
| O=c1[nH]c(=S)c2[nH]c(=O)n(-c3ccccc3)c2[nH]1 | > 11.4 µM | 12.1% | inactive | 15.1% | 8.32% | > 46 µM | > 9.22 µM | inactive | inactive | – |
| c1ccc2c(c1)C(=Nc1ccc(N=C3c4ccccc4-c4ccccc43)cc1)c1ccccc1-2 | > 11.4 µM | -0.81% | – | 10.5% | 4.55% | > 46 µM | > 9.22 µM | inactive | inactive | -19.6% [at 2.29 µM] |
| O=CN[C@@H](Cc1cnc[nH]1)C(=O)O | > 11.4 µM | 4.13% | inactive | 2.87% | 0.427% | > 46 µM | > 9.22 µM | inactive | inactive | – |
| O=C(CN1C(=O)c2ccccc2C1=O)NC1(C(=O)O)CCCC1 | > 11.4 µM | -5.19% | – | -0.506% | 7.15% | > 46 µM | > 9.22 µM | inactive | inactive | -2.1% [at 2.29 µM] |
| O=S(=O)(c1ccc(Br)cc1)N1CCN(S(=O)(=O)c2ccc(Br)cc2)CC1 | > 11.4 µM | 14.8% | inactive | -0.352% | 5.43% | > 46 µM | > 9.22 µM | inactive | inactive | – |
| OCCNc1ncnc2c1ncn2[C@@H]1O[C@@H](CO)[C@H](O)[C@@H]1O | > 11.4 µM | 3.21% | inactive | 9.99% | 25.8% | > 46 µM | > 9.22 µM | inactive | inactive | – |
| O=C(O)C/C(=C\c1ccccc1)C(=O)O | > 11.4 µM | 7.15% | inactive | -2.46% | 10.5% | > 46 µM | > 9.22 µM | inactive | inactive | – |
| NS(=O)(=O)c1ccc(N=Nc2ccc[nH]c2=O)cc1 | 3.95 µM (active) | -1.61% | 0.501 µM (active) | -25.2% | -6.14% | > 46 µM | > 9.22 µM | inactive | inactive | – |
| Cn1c(=O)c2[nH]c(CCC(=O)O)nc2n(C)c1=O | > 11.4 µM | 0.0396% | inactive | 10.1% | -0.184% | > 46 µM | > 9.22 µM | inactive | inactive | – |
| C=CCSc1nc2ccccc2c(=O)n1Cc1ccco1 | > 11.4 µM | -0.523% | 0.0251 µM (active) | 2.6% | -8.01% | > 46 µM | > 9.22 µM | inactive | inactive | – |
| O=C(NCc1cccnc1)[C@@H]1[C@@H](C(=O)O)[C@H]2CC[C@@H]1O2 | > 11.4 µM | 1.51% | inactive | 4.54% | 11.6% | > 46 µM | > 9.22 µM | inactive | inactive | – |
